Sampled rows, rich in hits. Any-hit rate of the full collection: about 6.7%.
Pf Dd2 inh – inhibitors of Plasmodium falciparum Dd2 growth; 94,000 compounds, 2.3% hits; activity change, % at 10 µM; P. falciparum Dd2 growth, SYBR Green, 72 h; active compounds read low; in the data active = activity change below about -80%; inconclusive = no clear call, values can overlap the other calls
T cruzi growth-1 – T. cruzi proliferation inhibition. T. cruzi beta-gal in NIH3T3, GalScreen luminescence, 90 h. inhibition, % at 8.34 µM. 77,000 compounds, 5.9% hits;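 active = mean inhibition above about 93%, with at least 55% of replicates each passing it, limit read from the data, passing the limit was not always enough; inconclusive = only one of those two conditions holds; inactive = neither condition holds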
C diff growth – C. difficile growth inhibition; Clostridium difficile clinical isolate growth, OD600, 24 h; active compounds read low; growth activity, negative = inhibition, % at 16 µg/mL (by protocol); 86,000 compounds, 0.25% hits; AID 1259249;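 active = mean growth activity at or below -80% and every replicate also at or below -80%; inconclusive = mean at or below -80% but some replicate above -80%; inactive = mean growth activity above -80%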
T cruzi growth-2 – Trypanosoma cruzi proliferation inhibition. T. cruzi beta-gal in NIH3T3, GalScreen luminescence, 90 h. shares compounds with T cruzi growth-1. AID 651739. inhibition, % at 8.35 µM. 5,600 compounds, 72% hits;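 active = mean replicate inhibition above about 95% and at least 55% of replicates individually reaching it, limit read from the data; inconclusive = only one of the two criteria is met; inactive = neither criterion is met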
T cruzi growth-3 – inhibitors of T. cruzi proliferation; shares compounds with T cruzi growth-1; T. cruzi beta-gal in NIH3T3, GalScreen luminescence, 90 h; inhibition, % at 2.09 µM; 5,600 compounds, 21% hits;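 active = mean inhibition above about 95%, with at least 55% of replicates also reaching it, limit read from the data; inconclusive = meets just one of the two conditions; inactive = meets neither condition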
3T3 cytotox – NIH/3T3 (mouse) viability loss; shares compounds with T cruzi growth-1; NIH/3T3 viability, CellTiter-Glo ATP luminescence, 90 h; cytotoxicity (signal decrease), % at 8.35 µM; 5,600 compounds, 14% hits; AID 651742;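 active = mean signal decrease across replicates above about 35% based on untreated-well scatter, with enough replicates individually passing, limit read from the data; inconclusive = no rule stated though some were filed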
NIH3T3 tox 2 – cytotoxicity in mouse NIH/3T3 fibroblasts; inhibition, % at 24.9 µM; shares compounds with T cruzi growth-1; 5,600 compounds, 56% hits; NIH/3T3 viability, CellTiter-Glo ATP luminescence, 90 h;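 active = mean loss of cell viability signal at or above a set limit, and enough replicates individually reaching it; inconclusive = meets only the mean limit or only the replicate share; inactive = meets neither condition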
Of the large screens only hits and unclear results are named; the others gave an inactive call (follow-up assays come after a bar, where shown); ! = a repeat was not active.

O=C(C[C@@H]1CC[C@@H]2[C@H](COC[C@H](O)CN2C(=O)Nc2ccc(Cl)c(Cl)c2)O1)NCc1ccccc1	none (no result: C diff growth)
CN(C)c1ccc2c(c1)[C@H]1C[C@H](CC(=O)NCc3cc(F)ccc3F)O[C@@H](CO)[C@H]1O2	none (no result: C diff growth)
CN1C(=O)c2cc(NC(=O)c3ccc(F)c(F)c3)ccc2OC[C@H]2O[C@@H](CC(=O)N[C@H]3CCN(Cc4ccccc4)C3)CC[C@H]21	T cruzi growth-1 103 (no result: Pf Dd2 inh) | T cruzi growth-2 inactive | T cruzi growth-3 inactive | 3T3 cytotox inactive | NIH3T3 tox 2 inconclusive
Cc1ccccc1S(=O)(=O)N1CC[C@H]2[C@H](CO)Nc3ccc(-c4ccc(F)cc4)cc3[C@H]21	none
COc1ccc(S(=O)(=O)N(C)C[C@@H]2Oc3ncc(Br)cc3C(=O)N([C@H](C)CO)C[C@@H]2C)cc1	none
Cc1ccccc1S(=O)(=O)N1CC[C@@H]2[C@H]1c1cc(-c3cccc(C#N)c3)ccc1N[C@@H]2CO	none
CC(C)C(=O)Nc1ccc2c(c1)C(=O)N(C)[C@@H]1CC[C@H](CC(=O)NCc3ccc(F)cc3)O[C@@H]1CO2	none
CC(C)CC#Cc1ccc2c(c1)O[C@H](CN(C)C(=O)c1cccc(F)c1)[C@@H](C)CN([C@@H](C)CO)S2(=O)=O	T cruzi growth-1 126 | T cruzi growth-2 99 | T cruzi growth-3 102 | 3T3 cytotox inactive | NIH3T3 tox 2 106
COc1ccc2c3c(n(C)c2c1)[C@H](CO)N(CC1CC1)CC31CCN(S(=O)(=O)c2cn(C)cn2)CC1	none (no result: T cruzi growth-1)
CN1C[C@H](O)COC[C@H]2O[C@@H](CC(=O)N3CCN(c4ccccc4)CC3)CC[C@@H]21	none
C[C@H]1CN([C@@H](C)CO)C(=O)c2cccc(NS(=O)(=O)c3ccc(Cl)cc3)c2O[C@H]1CN(C)S(=O)(=O)c1cccs1	none
C[C@@H]1CN([C@@H](C)CO)S(=O)(=O)c2ccc(-c3ccncc3)cc2O[C@H]1CN(C)Cc1ccccn1	T cruzi growth-1 114.1 | T cruzi growth-2 105.3 | T cruzi growth-3 102.7 | 3T3 cytotox inactive | NIH3T3 tox 2 36.0
O=C(Nc1ccccc1)N1CCCCN2[C@@H](CO)[C@H](c3ccc(-c4ccccc4)cc3)[C@@H]2C1	T cruzi growth-1 99 | T cruzi growth-2 inactive | T cruzi growth-3 inactive | 3T3 cytotox 44 | NIH3T3 tox 2 103
CCC(=O)N1CCCCN2[C@H](CO)[C@@H](c3ccc(C#Cc4cccnc4)cc3)[C@@H]2C1	none
CN(C)Cc1cn(CC[C@H]2CC[C@@H](NS(=O)(=O)c3ccc(-c4ccccc4)cc3)[C@H](CO)O2)nn1	none (no result: C diff growth)
C[C@@H]1CN([C@@H](C)CO)C(=O)c2cccc(NS(=O)(=O)c3ccccc3)c2O[C@H]1CN(C)Cc1ccccc1	none
O=C(c1cccc(F)c1)N1CCCCN2[C@H](CO)[C@@H](c3ccc(-c4ccccc4)cc3)[C@H]2C1	none
Cc1ccc(S(=O)(=O)Nc2ccc3c(c2)CC(=O)N([C@@H](C)CO)C[C@H](C)[C@H](CN(C)CC2CCCCC2)O3)cc1	none
O=C(Cc1ccncc1)N1CC[C@@H]2[C@H]1c1cc(-c3ccccc3F)ccc1N[C@@H]2CO	T cruzi growth-1 118 | T cruzi growth-2 99 | T cruzi growth-3 inactive | 3T3 cytotox inactive | NIH3T3 tox 2 inactive
COC(=O)C[C@H]1C=C[C@@H](NS(=O)(=O)c2ccccc2F)[C@H](CO)O1	none (no result: C diff growth)
Cc1ccc(S(=O)(=O)N(C)C[C@H]2Oc3ccc(NC(=O)CCCN(C)C)cc3CC(=O)N([C@H](C)CO)C[C@@H]2C)cc1	none
CS(=O)(=O)N1[C@H](C#N)[C@@H](c2ccccc2-c2ccc(F)cc2)[C@@H]1CO	none (no result: T cruzi growth-1)
CO[C@@H]1CN(C)C(=O)c2ccc(NC(=O)C3CCOCC3)cc2OC[C@@H](C)NC[C@@H]1C	none (no result: C diff growth)
CN1c2ccc(-c3ccc(C#N)cc3)cc2[C@H]2[C@H](CCN2S(=O)(=O)c2ccc(F)cc2)[C@@H]1CO	none
CO[C@@H]1CN(C)C(=O)c2cc(NS(=O)(=O)c3cn(C)cn3)ccc2OC[C@H](C)N(Cc2cccc(F)c2)C[C@@H]1C	none (no result: T cruzi growth-1, C diff growth)
CC(C)CC#Cc1ccc2c(c1)O[C@@H](CN(C)C(=O)c1cccc(F)c1)[C@H](C)CN([C@H](C)CO)S2(=O)=O	T cruzi growth-1 110 | T cruzi growth-2 105 | T cruzi growth-3 inactive | 3T3 cytotox inactive | NIH3T3 tox 2 105
C[C@@H]1CN([C@@H](C)CO)C(=O)c2cc(NC(=O)Cc3ccccc3)ccc2O[C@H]1CN(C)Cc1ccc(C(F)(F)F)cc1	T cruzi growth-1 inconclusive | T cruzi growth-2 100.6 | T cruzi growth-3 inactive | 3T3 cytotox inactive | NIH3T3 tox 2 59.9
Cc1ccc(S(=O)(=O)Nc2ccc3c(c2)C(=O)N([C@@H](C)CO)C[C@@H](C)[C@@H](CN(C)S(=O)(=O)c2ccc(C)cc2)OCCCC[C@@H](C)O3)cc1	none (no result: C diff growth)
C[C@H](CO)N1C[C@H](C)[C@@H](CN(C)S(=O)(=O)c2ccccc2)Oc2ccc(N(C)C)cc2C1=O	none
OC[C@H]1[C@@H](c2ccc(-c3cccc(F)c3)cc2)[C@@H]2CN(Cc3cncnc3)CCCCN12	none
COc1ccc(CN(C)C[C@H]2OCCCC[C@@H](C)Oc3ccc(NC(=O)Nc4cccc5ccccc45)cc3C(=O)N([C@@H](C)CO)C[C@@H]2C)cc1	Pf Dd2 inh -90, T cruzi growth-1 inconclusive | T cruzi growth-2 97 | T cruzi growth-3 101 | 3T3 cytotox 41 | NIH3T3 tox 2 103
CC(C)CC#Cc1ccc2c(c1)O[C@H](CN(C)C(=O)C1CCOCC1)[C@@H](C)CN([C@H](C)CO)S2(=O)=O	none
C[C@@H]1CN([C@@H](C)CO)C(=O)c2cc(-c3ccccc3)cnc2O[C@H]1CN(C)C(=O)Cc1ccccn1	none
O=C(c1ccccc1)N1CC[C@@H]2[C@H](CO)Nc3ccc(-c4ccccc4F)cc3[C@@H]21	T cruzi growth-1 103 | T cruzi growth-2 108 | T cruzi growth-3 inactive | 3T3 cytotox inactive | NIH3T3 tox 2 26
COc1ccccc1-c1ccc2c(c1)O[C@@H](CN(C)S(=O)(=O)c1ccccc1)[C@H](C)CN([C@@H](C)CO)S2(=O)=O	Pf Dd2 inh inconclusive, T cruzi growth-1 98 | T cruzi growth-2 104 | T cruzi growth-3 inactive | 3T3 cytotox 47 | NIH3T3 tox 2 38
Cc1ccccc1-c1ccc([C@@H]2[C@H]3CN(S(=O)(=O)c4cn(C)cn4)CCCCN3[C@H]2CO)cc1	T cruzi growth-1 125.9 | T cruzi growth-2 inactive | T cruzi growth-3 inactive | 3T3 cytotox inactive | NIH3T3 tox 2 26.3
CC(C)CC#Cc1ccc2c(c1)O[C@@H](CN(C)C(=O)C1CCC1)[C@@H](C)CN([C@@H](C)CO)S2(=O)=O	T cruzi growth-1 105 | T cruzi growth-2 104 | T cruzi growth-3 inactive | 3T3 cytotox inactive | NIH3T3 tox 2 96
